Assay [1] can be described thus: Human pregnane X receptor (PXR) small molecule agonists, qHTS cell viability counter screen (AID 1346977). Further: nearly all actives have a fitted effect of over 50% in size. Further: potency means the concentration at half of the fitted maximal effect. The method, boiled down: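 PXR-Luc HepG2, 2,000 cells/well, 5% charcoal-stripped FBS; 5hr settle; cpd 24hr, 37C/5% CO2; CellTiter-Fluor at 23hr, read 1hr later (fluorescence).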
For orientation: qHTS replaces the single test concentration by a dilution series.

A short description of assay [2]: Caspase-3/7 induction in HepG2 cells by small molecules, qHTS assay (AID 1346978). Further: nearly all actives have a fitted effect of over 15% in size. Further: potency means the concentration at half of the fitted maximal effect. The method, boiled down: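 Wild-type HepG2 cells, 2,000/well, settled 5 hr at 37 C and 5% CO2, then compound-treated for 17 hr; caspase-3/7 activity read by luminescent Caspase-Glo 3/7 after 30 min at room temperature.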
The nature of assay [3]: Caspase-3/7 induction in CHO-K1 cells by small molecules, qHTS cell viability counter screen (AID 1346979). Further: nearly all actives have a fitted effect of over 35% in size. Further: potency means the concentration at half of the fitted maximal effect. The method in brief: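 Cells (CHO-K1, wild type) are plated at 1,500 per well and incubated 5hr. Test compounds in DMSO are then pinned in, followed by 16hr at 37C and 5% CO2. Viability is read by CellTiter-Fluor fluorescence after 1hr.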
Assay [4] is described as follows: Caspase-3/7 induction in CHO-K1 cells by small molecules, qHTS assay (AID 1346980). Further: nearly all actives have a fitted effect of over 15% in size. Further: potency means the concentration at half of the fitted maximal effect. The method, boiled down: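 Wild-type CHO-K1 cells exposed to compounds for 17hr at 37 C, 5% CO2. Caspase-3/7 activity then measured by Caspase-Glo 3/7 luminescence after 30min at room temperature.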
The nature of assay [5]: Caspase-3/7 induction in HepG2 cells by small molecules, qHTS cell viability counter screen (AID 1346981). Further: nearly all actives have a fitted effect of over 30% in size. Further: potency means the concentration at half of the fitted maximal effect. The method, boiled down:
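Multiplexed with the caspase-3/7 assay: HepG2 cells, 16 hr compound treatment, CellTiter-Fluor viability detection by fluorescence.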

Assay [6] has as its target Nuclear receptor subfamily 1 group I member 2 (Homo sapiens) (UniProt O75469). Description: Human pregnane X receptor (PXR) small molecule agonists, qHTS assay (AID 1346982). Further: nearly all actives have a fitted effect of over 35% in size. Further: potency means the concentration at half of the fitted maximal effect. The method, boiled down: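 We seeded PXR-Luc HepG2 cells in assay medium containing 5% charcoal-stripped FBS, added compounds 5 hr later, incubated 24 hr, and read luminescence with ONE-Glo reagent.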

In assay [7] the target is Cytochrome P450 2D6 (Homo sapiens) (UniProt P10635). Description: Cytochrome P450 Family 2 Subfamily D Member 6 (CYP2D6) small molecule antagonists: luciferase reporter qHTS assay (AID 1671196). Further: nearly all actives have a fitted effect of over 50% in size. Further: potency means the concentration at half of the fitted maximal effect. The method in brief: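 Luminescence (RLU), read 20 min after detection reagent, indicated CYP2D6 conversion of proluciferin to luciferin during a 1 h NADPH-dependent reaction at room temperature.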

Assay [8] concerns the target Nuclear receptor subfamily 1 group I member 2 (Rattus norvegicus) (UniProt Q9R1A7). The assay is described as follows: Rat pregnane X receptor (rPXR) activation by small molecules, qHTS assay (AID 1346983). Further: nearly all actives have a fitted effect of over 20% in size. The conditions noted are these: rPXR luciferase reporter cells, One-Glo luminescence, 24 h; max activation: hits give high values. The method in brief:
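Cell-based rPXR activation assay: rPXR cells, 2,000 per well, rested 5hr at 37 C, then exposed to compounds in DMSO for 24 hr at 37 C. Luciferase activity read by One-Glo luminescence after 30 min at room temperature.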

The target in assay [9] is Nuclear receptor subfamily 1 group I member 2 (Homo sapiens) (UniProt O75469). Description: CYP3A4 induction through human pregnane X receptor (PXR) by small molecules, qHTS assay (AID 1346984). Further: nearly all actives have a fitted effect of over 40% in size. The method, boiled down:
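qHTS, concentration-response format: HepG2 DPX-2 line, PXR/CYP3A4-luc. Exposure 24 h, 37C. Substrate Luciferin-IPA 3uM final, 3 h. Detection One-Glo, 30 min RT.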

Where “and” joins values, the source holds several entries; their conditions need not be identical. Equal entries are not always repeated. Unmarked numbers belong to inactive results. Inconclusive results are not listed. Calls of active or inactive are those of the source. The call rests on the fitted dose curve; in most records, active means well fitted curve in the direction sought with a large enough effect in the repeat runs; inconclusive means weak or mixed curves; inactive means no such curve, though single readings can be large; an effect the other way counts as inactive or inconclusive.
On the % scale 0 is the no-effect control and ±100 the full control effect.

Chain of Cytochrome P450 2D6 (Homo sapiens) (P10635 whole entry, looked up): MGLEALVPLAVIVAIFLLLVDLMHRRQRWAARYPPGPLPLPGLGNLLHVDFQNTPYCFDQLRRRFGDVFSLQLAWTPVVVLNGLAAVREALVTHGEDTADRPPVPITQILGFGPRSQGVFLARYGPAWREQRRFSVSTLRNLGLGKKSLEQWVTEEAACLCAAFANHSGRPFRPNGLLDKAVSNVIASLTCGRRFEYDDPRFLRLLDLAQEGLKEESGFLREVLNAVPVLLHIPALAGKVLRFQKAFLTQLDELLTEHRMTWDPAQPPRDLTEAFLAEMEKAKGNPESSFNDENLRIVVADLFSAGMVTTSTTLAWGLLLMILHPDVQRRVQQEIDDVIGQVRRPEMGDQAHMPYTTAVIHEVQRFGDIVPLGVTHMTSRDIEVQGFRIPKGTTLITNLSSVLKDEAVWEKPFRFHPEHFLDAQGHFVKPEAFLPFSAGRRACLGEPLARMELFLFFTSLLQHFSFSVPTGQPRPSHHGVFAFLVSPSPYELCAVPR
Chain of Nuclear receptor subfamily 1 group I member 2 (Homo sapiens) (O75469 whole entry, looked up): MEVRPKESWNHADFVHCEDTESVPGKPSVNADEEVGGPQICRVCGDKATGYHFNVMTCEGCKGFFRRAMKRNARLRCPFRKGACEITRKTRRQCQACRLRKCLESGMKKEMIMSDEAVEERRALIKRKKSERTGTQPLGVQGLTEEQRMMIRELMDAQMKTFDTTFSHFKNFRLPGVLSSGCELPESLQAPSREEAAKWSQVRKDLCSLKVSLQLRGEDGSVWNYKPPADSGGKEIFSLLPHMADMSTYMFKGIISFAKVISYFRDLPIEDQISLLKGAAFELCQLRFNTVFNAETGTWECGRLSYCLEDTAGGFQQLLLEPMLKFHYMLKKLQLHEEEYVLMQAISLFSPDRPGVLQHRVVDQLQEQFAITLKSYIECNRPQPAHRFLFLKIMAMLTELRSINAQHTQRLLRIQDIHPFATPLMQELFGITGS
Chain of Nuclear receptor subfamily 1 group I member 2 (Rattus norvegicus) (Q9R1A7 whole entry, looked up): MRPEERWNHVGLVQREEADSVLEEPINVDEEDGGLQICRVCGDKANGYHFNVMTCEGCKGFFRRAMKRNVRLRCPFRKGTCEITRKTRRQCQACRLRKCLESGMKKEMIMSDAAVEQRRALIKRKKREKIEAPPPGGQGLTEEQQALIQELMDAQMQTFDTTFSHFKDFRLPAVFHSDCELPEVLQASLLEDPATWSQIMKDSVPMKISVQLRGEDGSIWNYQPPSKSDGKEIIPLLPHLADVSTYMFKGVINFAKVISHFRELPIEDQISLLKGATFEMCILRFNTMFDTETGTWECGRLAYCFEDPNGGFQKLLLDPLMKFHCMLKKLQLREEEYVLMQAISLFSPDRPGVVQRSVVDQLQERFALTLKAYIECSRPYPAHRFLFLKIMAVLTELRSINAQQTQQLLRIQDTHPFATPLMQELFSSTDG

For `CNC(=O)c1ccccc1`, the Potency result in assay [1], in assay [2], in assay [3], in assay [4], in [5] and in assay [6] was “inactive” each time.
On to `COC(=O)c1cc(Cl)ccc1OC`, for which the Potency result in [1], in [2], in [3], in [4] and in assay [5] was “inactive” each time.
On to `On1ccccc1=S`, for which the Potency is 0.762 µM (active) in [1], 1.71 µM (active) in [2], 0.428 µM (active) in assay [3] and 15.2 µM (active) in assay [5]. In addition, the Potency entry in assay [4] was “inactive”.
In the case of `Cc1cc(O)c(C(C)(C)C)cc1Sc1cc(C(C)(C)C)c(O)cc1C`, the Potency is 13.7 µM (active) in [1]; 30.6 µM (active) in assay [2]; 2.73 µM (active) in [3]; 54.4 µM (active) in [5]; 10.8 µM (active) in assay [6]; 25.1 µM (active) in assay [7]. Moreover, the Potency entry in [4] was “inactive”.
Turning to `CC[C@H]1O[C@]2(CC[C@@H]1C)C[C@@H]1C[C@@H](C/C=C(\C)C[C@@H](C)/C=C/C=C3\CO[C@@H]4[C@H](O)C(C)=C[C@@H](C(=O)O1)[C@]34O)O2`, the Potency in [1] was 27.1 µM (active); in [2] it was 30.4 µM (active); in assay [3] it was 17.1 µM (active); in [4], 13.6 µM (active); in assay [5] it was 42.9 µM (active); in [6] it was 6.06 µM (active).
Regarding `CCOC(=O)O[C@]1(C(=O)OCCl)CC[C@H]2[C@@H]3CCC4=CC(=O)C=C[C@]4(C)[C@H]3[C@@H](O)C[C@@]21C`, the Potency result in assay [1], in assay [2], in assay [3], in assay [4], in assay [5] and in assay [9] was “inactive” throughout. Moreover, the Potency entry in assay [7] is “inactive”. In addition, the Potency in [6] is 5.96 µM (active). The max activation in assay [8] is -1.8%.
For `CC(=O)SC[C@@H](Cc1ccccc1)C(=O)NCC(=O)OCc1ccccc1`, the Potency result in assay [1], in [2], in assay [3], in assay [4], in [5] and in [6] was “inactive” in each case. The max activation in [8] was -6.71%. In addition, in assay [7], the Potency was 1.1 µM (active).
Turning to `CCCCCCCCCCCCc1ccc(O)cc1`, the Potency in [1] is 30.6 µM (active); in [2], 61.1 µM (active); in assay [3], 43.3 µM (active); in [4] it was 54.5 µM (active); in assay [5], 61.1 µM (active); in assay [6], 9.69 µM (active). The Potency entry in assay [7] was “inactive”.
On to `NC(=O)NS(=O)(=O)c1ccc(N)cc1`, for which the Potency entry in assay [1], in assay [2], in [3], in assay [4], in assay [5] and in [6] was “inactive” throughout. Besides, the Potency result in assay [9] and in assay [7] was “inactive” in each case. Also, the max activation in assay [8] was -4.58%.
On to `[Cl][Au]([Cl])[Cl]`, for which the Potency in assay [1] is 13.7 µM (active); in [3], 24.3 µM (active); in assay [5], 68.6 µM (active). In addition, the Potency result in assay [2] and in assay [4] was “inactive” each time.
Take `O=c1cc(-c2ccc(O)cc2)oc2cc(O)cc(O)c12`: the Potency in assay [1] is 39.8 µM (active) and 27.3 µM (active); in [3], 55.2 µM (active) and 43.3 µM (active); in [5] it was 27.7 µM (active) and 61.1 µM (active); in [6] it was 24.7 µM (active) and 24.3 µM (active); in assay [7], 64.1 µM (active). Besides, the Potency result in assay [2] and in assay [4] was “inactive” in each case.
As to `NC(=O)CC[C@@H]1NC(=O)[C@H](Cc2ccccc2)NC(=O)[C@H](Cc2ccc(O)cc2)NC(=O)CCSSC[C@@H](C(=O)N2CCC[C@H]2C(=O)N[C@@H](CCCN=C(N)N)C(=O)NCC(N)=O)NC(=O)[C@H](CC(N)=O)NC1=O`, the Potency entry in [1], in assay [2], in [3], in assay [4], in assay [5] and in assay [6] was “inactive” each time. Besides, the Potency result in [9] and in [7] was “inactive” throughout. Besides, the max activation in assay [8] was -2.21%.
Consider `CC(C)(C)CC(C)(C)c1ccc(O)c(Cc2ccc(Cl)cc2Cl)c1`, for which the Potency in assay [1] is 18.8 µM (active); in [2], 26.6 µM (active); in [3], 18.8 µM (active); in [4] it was 21.1 µM (active); in assay [5], 29.8 µM (active); in assay [6], 2.37 µM (active). Further, the max activation in assay [8] was -0.0398%. In [9], the Potency entry was “inactive”.
For `CCCN(CCC)c1c([N+](=O)[O-])cc(C(F)(F)F)c(N)c1[N+](=O)[O-]`, the Potency is 48.4 µM (active) in [1]; 60.9 µM (active) in [2]; 43.1 µM (active) in [3]; 54.3 µM (active) in assay [4]; 54.3 µM (active) in assay [5]; 4.84 µM (active) in assay [6].
On to `Oc1cccc(-c2c3nc(c(-c4cccc(O)c4)c4ccc([nH]4)c(-c4cccc(O)c4)c4nc(c(-c5cccc(O)c5)c5ccc2[nH]5)CC4)C=C3)c1`, for which the figures for the Potency in [1], in assay [3] and in assay [5] were 15 µM (active), 13.3 µM (active) and 13.3 µM (active), respectively. Further, the Potency result in assay [2], in assay [4] and in [6] was “inactive” each time.
Turning to `ON=C1CCCC1`, the Potency entry in [1], in assay [2], in [3], in assay [4], in assay [5] and in [6] was “inactive” each time.
Regarding `CS(=O)(=O)CCNCc1ccc(-c2ccc3ncnc(Nc4ccc(OCc5cccc(F)c5)c(Cl)c4)c3c2)o1`, the Potency in assay [1] is 26.6 µM (active); in assay [2], 33.5 µM (active); in [3], 23.7 µM (active); in assay [5], 29.8 µM (active). For the same compound, the Potency entry in assay [4] was “inactive”.
As to `[O-][n+]1ccccc1SSc1cccc[n+]1[O-]`, the Potency is 0.184 µM (active) in [1]; 0.291 µM (active) in assay [2]; 0.073 µM (active) in [3]; 4.11 µM (active) in assay [5]; 2.13 µM (active) in [7]. In addition, the caspase-3/7 activation in [4] was -5.93% [at 19 µM]. Also, the activation in assay [6] is -49.4% [at 19 µM]. In addition, the max activation in [8] was -9.36%. In addition, in assay [9], the Potency result was “inactive”.
In the case of `Cc1cc(CCN2CCN(c3nsc4ccccc34)CC2)cc2c1NC(=O)CC2(C)C`, the Potency was 27.3 µM (active) in assay [1]; 24.3 µM (active) in [3]; 61.1 µM (active) in assay [5]; 19.3 µM (active) in [6]; 17.8 µM (active) in assay [7]. The Potency entry in assay [2] and in assay [4] was “inactive” each time.

The values above are taken from PubChem BioAssay (Tox21).
